Molecules are shown by their SMILES. Results with a measured potency or affinity are listed apart.

The subject of the first test is Klebsiella pneumoniae. Particulars: Concentration 32 ug.mL-1;; ASSAY_TEST Inhibition of Bacterial Growth; detection method Absorption (OD600); MEDIA CAMHB; plate type 384well; NBS; CORNING #3640; time 18 hr.
One may read the Inhibition as the drop in the measured response relative to a control, in per cent. For the compound `Cc1ccc(NC(=O)Cn2nc3c4cc(-c5ccc(Cl)cc5)nn4ccn3c2=O)cc1C`, the Inhibition was determined as 9.71%.

On to `Cc1ccc(-c2cc3c4nn(CC(=O)N5CCN(c6ccccc6F)CC5)c(=O)n4ccn3n2)cc1C`, for which the Inhibition was found to be 10.7%.

As to `O=C(Cn1nc2ccc(SCc3ccc(Cl)cc3)nn2c1=O)Nc1ccc(F)c(F)c1`, the Inhibition is 3.9%.

Consider `COc1cccc(CN(c2cc(F)cc(F)c2)S(=O)(=O)c2ccc3nnc(C)n3c2)c1`, for which the Inhibition is 6.42%.

As to `Cc1ccc(C)c(Cn2nc3n(CC(C)C)c(=O)c4sccc4n3c2=O)c1`, the Inhibition was 7.9%.

As to `CC(C)c1nnc2c(=O)n(CC(=O)Nc3cccc(F)c3)c3ccccc3n12`, the Inhibition came to 24.07%.

For the compound `Cc1ccc(NC(=O)Cn2nc3c(N4CCOCC4)nc4ccccc4n3c2=O)cc1C`, the Inhibition was found to be 11.25%.

As to `Cc1ccc2c(c1)N(C(=O)Cn1nc3ccc(Sc4ccccc4)nn3c1=O)CCO2`, the Inhibition turned out to be 4.6%.

For `Cc1cc(C)cc(Oc2nccn3c(=O)n(CC(=O)Nc4cccc(Cl)c4)nc23)c1`, the Inhibition was 0.09%.

In the case of `COc1ccc(-c2cc3c4nn(CC(=O)Nc5ccccc5OC)c(=O)n4ccn3n2)cc1`, the Inhibition was 7.14%.

Regarding `Cc1cccc(C)c1NC(=O)CSc1nnc2ccc(C(=O)Nc3cccc(F)c3)cn12`, the Inhibition is listed as 10.23%.

For `CCC(C)NC(=O)Cn1nc2ccc(SCc3ccc(Cl)cc3)nn2c1=O` (centres undefined), the Inhibition was found to be 12.21%.

In the case of `O=C(Cn1nc2c(N3CCOCC3)nccn2c1=O)NCc1ccc(C(F)(F)F)cc1`, the Inhibition is recorded as 3.05%.

With `O=C(CSc1nnc2c(=O)n(-c3ccccc3)ccn12)Nc1ccc(Br)cc1F`, the Inhibition is 1.03%.

For the compound `O=C(Cn1nc2c3cc(-c4ccc(Cl)cc4)nn3ccn2c1=O)NCc1ccccc1`, the Inhibition was 15.63%.

In the case of `CCOc1ccc(-n2ccn3c(SCC(=O)Nc4ccc(C)c(C)c4)nnc3c2=O)cc1`, the Inhibition was -8.39%.

`CCc1nnc2c(=O)n(CC(=O)Nc3ccc(C#N)cc3)c3ccccc3n12`: the Inhibition is recorded as 5.17%.

As to `O=c1n(Cc2cccc(C(F)(F)F)c2)nc2ccc(S(=O)(=O)N3CCCCC3)cn12`, the Inhibition was determined as 10.15%.

Regarding `CC(C)c1ccc(Oc2nc3ccccc3n3c(=O)n(CC(=O)Nc4ccc5c(c4)OCO5)nc23)cc1`, the Inhibition is reported as 7.45%.

As to `COc1cc(NC(=O)Cn2nc3c(Oc4ccccc4)nccn3c2=O)cc(OC)c1`, the Inhibition was 11.9%.

In the case of `CCCc1nnc2c(=O)n(CC(=O)Nc3ccc4c(c3)OCCO4)c3ccccc3n12`, the Inhibition is given as -1.14%.

Turning to `CCCCc1ccc(NC(=O)Cn2nc3c(SC4CCCCC4)nccn3c2=O)cc1`, the Inhibition is 1.99%.

In the case of `Cc1ccccc1-c1noc(Cn2nc3ccc(-c4ccccc4)nn3c2=O)n1`, the Inhibition was determined as 4.12%.

Consider `COc1ccc(NC(=O)Cn2nc3nc(N4CCOCC4)ccn3c2=O)cc1Cl`, for which the Inhibition stood at 17.46%.

Consider `Cc1nc(-c2ccccn2)cc2nn(CC(=O)Nc3ccccc3C(F)(F)F)c(=O)n12`, for which the Inhibition came to 3.31%.

The next test relates to Candida albicans. Particulars: Concentration 32 ug.mL-1; ASSAY_TEST Inhibition of Fungal Growth; detection method Absorption (OD530).
In the case of `Cc1cc2nn(CC(=O)Nc3ccc(F)cc3F)c(=O)n2c(Nc2ccc(F)c(C)c2)n1`, the Inhibition came to 11.92%.

In the case of `CCOC(=O)c1ccc(NC(=O)Cn2nc3ccc(C(=O)Nc4cccc(C)c4)cn3c2=O)cc1`, the Inhibition was determined as 1.34%.

With `O=C(Cn1nc2c3cc(-c4ccc(F)cc4)nn3ccn2c1=O)NCc1ccccc1Cl`, the Inhibition turned out to be 20.13%.

Consider `COc1ccc(NC(=O)c2ccc3nn(CC(=O)Nc4ccc(C)c(F)c4)c(=O)n3c2)cc1`, for which the Inhibition is given as 10.47%.

In the case of `COc1ccc(C(C)NC(=O)CCc2nnc3ccc(-c4ccc(C)c(C)c4)nn23)cc1OC` (centres undefined), the Inhibition is recorded as 3.04%.

Consider `CSc1cccc(NC(=O)Cn2nc3c(Oc4ccccc4C)nccn3c2=O)c1`, for which the Inhibition was -0.96%.

`O=S(=O)(c1ccc2nncn2c1)N(Cc1ccccc1F)c1ccc2c(c1)OCO2`: the Inhibition worked out at 1.66%.

Turning to `Cc1ccc(CNC(=O)CSc2nnc3c4cc(-c5ccc(C)cc5)nn4ccn23)cc1`, the Inhibition is -0.39%.

With `CCN(C(=O)Cn1nc2nc(Nc3ccc(F)cc3)ccn2c1=O)c1ccccc1`, the Inhibition came out at 1.18%.

`COc1cccc(-n2ccn3c(SCC(=O)c4cc(C)c(C)cc4C)nnc3c2=O)c1`: the Inhibition is given as 2.17%.

In the case of `Cc1cc2nn(CC(=O)Nc3cc(F)ccc3F)c(=O)n2c(Nc2ccc(F)c(C)c2)n1`, the Inhibition worked out at 1.83%.

Turning to `COc1cccc(-n2ccn3c(SCc4ccccc4Cl)nnc3c2=O)c1`, the Inhibition is reported as 2.81%.

On to `O=C(Cn1nc2ccc(-c3ccccc3)nn2c1=O)Nc1ccc(F)c(Cl)c1`, for which the Inhibition is given as 1.94%.

As to `Cc1nnc2ccc(S(=O)(=O)N(Cc3cccc(F)c3)c3cccc(F)c3)cn12`, the Inhibition was 1.95%.

With `Cc1ccc(NC(=O)Cn2nc3c4cc(-c5ccc(Cl)cc5)nn4ccn3c2=O)cc1C`, the Inhibition is reported as 6.69%.

`Cc1ccc(-c2cc3c4nn(CC(=O)N5CCN(c6ccccc6F)CC5)c(=O)n4ccn3n2)cc1C`: the Inhibition amounted to 3.33%.

As for `O=C(Cn1nc2ccc(SCc3ccc(Cl)cc3)nn2c1=O)Nc1ccc(F)c(F)c1`, the Inhibition worked out at 20.34%.

Regarding `COc1cccc(CN(c2cc(F)cc(F)c2)S(=O)(=O)c2ccc3nnc(C)n3c2)c1`, the Inhibition is given as 1.34%.

In the case of `Cc1ccc(C)c(Cn2nc3n(CC(C)C)c(=O)c4sccc4n3c2=O)c1`, the Inhibition is -1.65%.

On to `CC(C)c1nnc2c(=O)n(CC(=O)Nc3cccc(F)c3)c3ccccc3n12`, for which the Inhibition turned out to be 3.13%.

Consider `Cc1ccc(NC(=O)Cn2nc3c(N4CCOCC4)nc4ccccc4n3c2=O)cc1C`, for which the Inhibition is -0.6%.

Turning to `Cc1ccc2c(c1)N(C(=O)Cn1nc3ccc(Sc4ccccc4)nn3c1=O)CCO2`, the Inhibition is recorded as -1.78%.

As to `Cc1cc(C)cc(Oc2nccn3c(=O)n(CC(=O)Nc4cccc(Cl)c4)nc23)c1`, the Inhibition is on record as 0.52%.

With `COc1ccc(-c2cc3c4nn(CC(=O)Nc5ccccc5OC)c(=O)n4ccn3n2)cc1`, the Inhibition is given as 0.94%.

Take `Cc1cccc(C)c1NC(=O)CSc1nnc2ccc(C(=O)Nc3cccc(F)c3)cn12`: the Inhibition was 10.31%.

As to `CCC(C)NC(=O)Cn1nc2ccc(SCc3ccc(Cl)cc3)nn2c1=O` (centres undefined), the Inhibition amounted to 3.51%.

In the case of `O=C(Cn1nc2c(N3CCOCC3)nccn2c1=O)NCc1ccc(C(F)(F)F)cc1`, the Inhibition is 1.76%.

For `O=C(CSc1nnc2c(=O)n(-c3ccccc3)ccn12)Nc1ccc(Br)cc1F`, the Inhibition turned out to be 2.95%.

As for `O=C(Cn1nc2c3cc(-c4ccc(Cl)cc4)nn3ccn2c1=O)NCc1ccccc1`, the Inhibition worked out at 3.19%.

As for `CCOc1ccc(-n2ccn3c(SCC(=O)Nc4ccc(C)c(C)c4)nnc3c2=O)cc1`, the Inhibition came out at 2.77%.

In the case of `CCc1nnc2c(=O)n(CC(=O)Nc3ccc(C#N)cc3)c3ccccc3n12`, the Inhibition worked out at 10.64%.

As to `O=c1n(Cc2cccc(C(F)(F)F)c2)nc2ccc(S(=O)(=O)N3CCCCC3)cn12`, the Inhibition worked out at 0.06%.

For `CC(C)c1ccc(Oc2nc3ccccc3n3c(=O)n(CC(=O)Nc4ccc5c(c4)OCO5)nc23)cc1`, the Inhibition worked out at 1.68%.

Take `COc1cc(NC(=O)Cn2nc3c(Oc4ccccc4)nccn3c2=O)cc(OC)c1`: the Inhibition is reported as -1.97%.

As to `CCCc1nnc2c(=O)n(CC(=O)Nc3ccc4c(c3)OCCO4)c3ccccc3n12`, the Inhibition turned out to be 4.16%.

`CCCCc1ccc(NC(=O)Cn2nc3c(SC4CCCCC4)nccn3c2=O)cc1`: the Inhibition is on record as 20.8%.

In the case of `Cc1ccccc1-c1noc(Cn2nc3ccc(-c4ccccc4)nn3c2=O)n1`, the Inhibition worked out at 31.81%.

For `COc1ccc(NC(=O)Cn2nc3nc(N4CCOCC4)ccn3c2=O)cc1Cl`, the Inhibition is recorded as 1.98%.

Turning to `Cc1nc(-c2ccccn2)cc2nn(CC(=O)Nc3ccccc3C(F)(F)F)c(=O)n12`, the Inhibition was 0.65%.

Source of the values: ChEMBL document CHEMBL4513146, “CO-ADD screening of Karazin Kharkiv National University (Ukraine) compounds”.
